Results taken from PubChem BioAssay (NCI).
About 83,000 compounds went through this panel and 20% of them were active in at least one assay; those are over-represented in the sample as a whole.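 Each cell line was grown in a 96-well plate and treated with one concentration of compound for 48 hours. Values below 10 were considered active.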 Activity calls are given as the source filed them.

Tested on: SK-MEL-2 melanoma
Assay: NCI-60 one-dose screen, 48 h (100 = growth as untreated, 0 = no growth, -100 = all killed)
Details: 10 µM unless noted

| Compound | growth |
| --- | --- |
| CCS(=O)(=O)Nc1cccc(Nc2c3cccc(C)c3nc3c(C)cccc23)c1OC | 51.4% (inactive) |
| Cc1nn(-c2ccccc2)c2nc3c(nc12)C1=NCCN1C(c1ccc(Cl)cc1)N3 (centres undefined) | 79.5% (inactive) |
| O=C(Nc1cccc(C2=NCCN2)c1)c1ccc(N=Nc2ccc(C(=O)Nc3cccc(C4=NCCN4)c3)cc2)cc1 | 56.6% (inactive) |
| COC(=O)[C@@H](Cc1c[nH]c2ccccc12)NC(=O)/C=C/c1ccccc1 | 16.6% (inactive) |
| CCOC(=O)C(CCCCC(NC(C)=O)(C(=O)OCC)C(=O)OCC)(NC(C)=O)C(=O)OCC | 95.9% (inactive) |
| CC(C)N(C(=S)SSC(=S)N(C(C)C)C(C)C)C(C)C | 109% (inactive) |
| CCOC(OCC)c1cnc2nc(NC(C)=O)[nH]c(=O)c2n1 | 95.4% (inactive) |
| CC(C)(C)c1cc(C[P+](c2ccccc2)(c2ccccc2)c2ccccc2)cc(C(C)(C)C)c1O | -39.9% (active) |
| N#Cc1ccc(-c2ccc(-c3cccs3)o2)cc1F | 70.8% (inactive) |
| CCN(C(=O)CCl)C(C)(C)C(SSSC(c1ccc(Cl)cc1)C(C)(C)N(CC)C(=O)CCl)c1ccc(Cl)cc1 (centres undefined) | 78.5% (inactive) |
| N=C(N)c1ccc(-c2ccc(-c3ccco3)o2)cc1F | -66.8% (active) |
| COc1ccc(/C=C/c2nc(NCCCN(C)C)c3ccccc3n2)cc1 | -50.9% (active) |
| COc1cc2c(cc1OC)-c1cc(OC)c(OC)cc1C(CN(C)C)C2 (centres undefined) | 29% [100 µM] (inactive) |
| CCCCCCCCN=C(NCCCCCCCC)SCc1cccc2ccccc12 | -89.8% (active) |
